Measurements published in PubChem BioAssay (EPA / NIEHS).
“And” between values parts separate entries of the source, which are not always exact repeats. Equal values may be shown once. Records with an inconclusive call do not appear. More than one record can exist for a structure, and the calls need not agree. The source made the active and inactive calls. The calls were made as follows, unless noted: active = hit-call score of the fitted dose curve at least 0.9, where 1 is the maximum; inactive = score below 0.9.

Assays:
[1] = target: Paired box protein Pax-6 (Homo sapiens) (UniProt P26367); experiment: ATG_Pax6_CIS: Attagene CIS-FACTORIAL HepG2 Assay for human Paired Box 6 (PAX6) (AID 2282956); details: HepG2 CIS-FACTORIAL PAX6 reporter transcription, RNA readout; actives raise or lower the signal
Procedure, shortened: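 Multiplexed cis-reporter HepG2 system; 24 h treatment; reporter mRNA read by RT-PCR/CE fluorescence; bidirectional fit vs DMSO.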

[2] = ATG_PXRE_CIS: Attagene CIS-FACTORIAL HepG2 Assay for human Pregnane X Receptor Element (PXRE) (AID 2282957); details: HepG2 Attagene CIS-FACTORIAL PXRE reporter, mRNA; actives raise or lower the signal
Procedure, shortened: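 HepG2 cells transiently transfected with cis-regulated multiple reporter transcription units; endogenous factor activity measured as reporter mRNA 24 h after dosing. RT-PCR, fluorescent primer extension, HpaI digestion, capillary electrophoresis; bidirectional fit versus DMSO baseline.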

[3] = ATG_PPRE_CIS: Attagene CIS-FACTORIAL HepG2 Assay for human Peroxisome Proliferator-activated Response Element (PPRE) (AID 2282958); details: HepG2 PPRE cis-element reporter, Attagene transcription factor profiling; actives raise or lower the signal
Procedure, shortened: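 PPRE activity in HepG2: transient cis-reporter transfection, 24 h compound incubation, reporter mRNA by RT-PCR and CE fluorescence; gain/loss fitted against DMSO.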

[4] = ATG_RORE_CIS: Attagene CIS-FACTORIAL HepG2 Assay for human RAR-related Orphan Receptor Element (RORE) (AID 2282959); details: HepG2 Attagene cis-factorial RORE reporter, mRNA; actives raise or lower the signal
Procedure, shortened: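 A 24-hour exposure of transfected HepG2 hepatoma cells precedes RNA isolation and reporter RT-PCR. Labeled products are digested with HpaI and resolved by capillary electrophoresis, with gain or loss of signal scored relative to DMSO.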

[5] = ATG_Sox_CIS: Attagene CIS-FACTORIAL HepG2 Assay for human SRY-box transcription factor (SOX) (AID 2282960); details: HepG2 Attagene cis-factorial SOX reporter, mRNA; actives raise or lower the signal
Procedure, shortened: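 HepG2, cis reporter units, 24 h exposure. Reporter mRNA: RT-PCR → FAM labelling → HpaI → CE fluorescence. Bidirectional fit vs DMSO.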

[6] = target: Transcription factor Sp1 (Homo sapiens) (UniProt P08047); experiment: ATG_Sp1_CIS: Attagene CIS-FACTORIAL HepG2 Assay for human Specificity Protein 1 (Sp1) (AID 2282961); details: HepG2 Sp1 cis-reporter transcription, actives raise or lower the signal
Procedure, shortened: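 Liver-derived HepG2 cells, cis-element reporter library, 24 h treatment; RNA isolated, cDNA amplified with reporter-specific primers, FAM-labeled fragments sized on capillary analyzer. DMSO baseline, bidirectional curve fit.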

[7] = ATG_SREBP_CIS: Attagene CIS-FACTORIAL HepG2 Assay for human Sterol Regulatory Element Binding (SREBP) (AID 2282962); details: HepG2 Attagene cis-factorial SREBP reporter, mRNA; actives raise or lower the signal
Procedure, shortened: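 mRNA induction of transfected cis-promoter reporters in HepG2 cells, 24 h post-dose. Detection: RT-PCR with 6-FAM-labelled products, HpaI digest, capillary electrophoresis. DMSO served as negative control and baseline.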

[8] = target: Signal transducer and activator of transcription 3 (Homo sapiens) (UniProt P40763); experiment: ATG_STAT3_CIS: Attagene CIS-FACTORIAL HepG2 Assay for human Signal Transducer and Activator of Transcription 3 (STAT3) (AID 2282963); details: HepG2, Attagene cis-factorial STAT3 reporter transcription; actives raise or lower the signal
Procedure, shortened: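 Endogenous STAT3-responsive cis-element activity was read in transiently transfected HepG2 cells after 24 h treatment. Reporter transcripts were quantified via RT-PCR and capillary electrophoresis, with DMSO as negative control and bidirectional curve fitting.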

[9] = ATG_TA_CIS: Attagene CIS-FACTORIAL HepG2 Assay for human TA Basal Promoter (AID 2282964); details: HepG2 Attagene CIS-factorial TA basal promoter reporter; actives raise or lower the signal
Procedure, shortened: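 Transient MRTU transfection of HepG2 preceded 24 h compound exposure. Reporter mRNA levels were then read by RT-PCR with capillary electrophoresis, and this background-control endpoint was fitted bidirectionally to DMSO.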

[10] = ATG_TCF_b_cat_CIS: Attagene CIS-FACTORIAL HepG2 Assay for human T-Cell-Factor with beta-catenin (TCF/b-cat) (AID 2282965); details: HepG2 TCF/beta-catenin cis-reporter transcription, actives raise or lower the signal
Procedure, shortened: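 Endogenous transcription factor activity is captured through cis-promoter reporter constructs transiently introduced into human HepG2 liver cells. Induced reporter mRNA is measured after 24 h and fitted bidirectionally relative to DMSO.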

[11] = ATG_TAL_CIS: Attagene CIS-FACTORIAL HepG2 Assay for human TAL Basal Promoter (AID 2282966); details: HepG2 Attagene cis-factorial TAL promoter reporter; actives raise or lower the signal;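 also: background control endpoint measuring basal TAL promoter reporter mRNA not a specific factor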
Procedure, shortened: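 HepG2 cells were transiently transfected with promoter-driven multiplexed reporter units and dosed for 24 h. Reporter mRNA was measured by RT-PCR with capillary electrophoresis fluorescence; bidirectional fits used DMSO as baseline, serving as a background control.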

[12] = ATG_TGFb_CIS: Attagene CIS-FACTORIAL HepG2 Assay for human Transforming Growth Factor (TGF) (AID 2282967); details: HepG2 Attagene CIS TGFb reporter, mRNA transcription; actives raise or lower the signal
Procedure, shortened: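 After a 24-hour incubation with compound, transfected HepG2 cells were lysed for RNA; reporter cDNA was amplified, fluorescently end-labeled and separated by CE. DMSO served as baseline for bidirectional fits.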

[13] = ATG_VDRE_CIS: Attagene CIS-FACTORIAL HepG2 Assay for human Vitamin D Receptor Element (VDRE) (AID 2282968); details: HepG2 VDRE cis-reporter transcription, actives raise or lower the signal
Procedure, shortened: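 Reporter mRNA induction, quantified by capillary electrophoresis of fluorescently labelled RT-PCR products, was read 24 h after dosing HepG2 cells carrying transiently transfected cis-regulated reporter units; gain or loss relative to DMSO.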

[14] = target: X-box-binding protein 1 (Homo sapiens) (UniProt P17861); experiment: ATG_Xbp1_CIS: Attagene CIS-FACTORIAL HepG2 Assay for human X-box Binding Protein 1 (XBP1) (AID 2282972); details: HepG2 XBP1 cis-element reporter, Attagene multiplex; actives raise or lower the signal
Procedure, shortened: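 Fluorescence-labelled cDNA fragments from reporter transcripts, separated by capillary electrophoresis, give the signal. Source: HepG2 cells transfected with promoter-driven reporter units, harvested 24 h post-dose. DMSO served as reference for bidirectional curve fitting.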

[15] = target: Nuclear receptor subfamily 1 group I member 3 (Homo sapiens) (UniProt Q14994); experiment: ATG_CAR_TRANS: Attagene TRANS-FACTORIAL HepG2 Assay for human Constitutive Androstane Receptor (CAR) (AID 2282969; active = hit-call score of the fitted dose curve at least 0.9, where 1 is the maximum;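 also: activators raise reporter mRNA above DMSO so AC50 marks induction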); details: HepG2 Attagene TRANS-FACTORIAL CAR reporter
Procedure, shortened: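 Readout is reporter mRNA induction, quantified by fluorescent primer extension and capillary electrophoresis after RT-PCR. Cells were HepG2 transiently carrying chimeric NR-Gal4 constructs with GAL4-UAS reporters, treated for 24 h; activity scored upward from DMSO.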

[16] = target: Estrogen receptor (Homo sapiens) (UniProt P03372); experiment: ATG_ERa_TRANS: Attagene TRANS-FACTORIAL HepG2 Assay for human Estrogen Receptor alpha (ERa) (AID 2282970; active = hit-call score of the fitted dose curve at least 0.9, where 1 is the maximum); details: HepG2 Attagene TRANS ERa GAL4 reporter, mRNA
Procedure, shortened: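 HepG2 cells transiently transfected with multiplexed GAL4-UAS reporter units; ERa activity read via exogenous chimeric NR-Gal4 protein. After 24 hour compound exposure, reporter mRNA measured by RT-PCR with 6-FAM labelling and capillary electrophoresis; gain-of-signal fitted relative to DMSO.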

[17] = ATG_GAL4_TRANS: Attagene TRANS-FACTORIAL HepG2 Assay for GAL4 (Internal Marker) (AID 2282976; active = hit-call score of the fitted dose curve at least 0.9, where 1 is the maximum); details: HepG2 Attagene TRANS GAL4 internal marker reporter
Procedure, shortened: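 HepG2 cells transiently transfected with multiplexed GAL4-UAS reporter constructs were dosed for 24 h. Reporter mRNA was measured by RT-PCR, 6-FAM primer extension, HpaI digestion and capillary electrophoresis, and gain of signal was fitted relative to DMSO.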

[18] = target: Estrogen-related receptor gamma (Homo sapiens) (UniProt P62508); experiment: ATG_ERRg_TRANS: Attagene TRANS-FACTORIAL HepG2 Assay for human Estrogen-Related Receptor gamma (ERRg) (AID 2282977; active = hit-call score of the fitted dose curve at least 0.9, where 1 is the maximum;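 also: hits increase reporter signal over DMSO so potencies reflect activators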); details: HepG2 Attagene TRANS reporter, ERRg transactivation
Procedure, shortened: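 HepG2 cells transiently transfected with multiplexed GAL4-UAS reporter units driven by chimeric NR-Gal4 proteins; 24 h exposure. Reporter mRNA quantified by RT-PCR, fluorescent labelling, HpaI digestion and capillary electrophoresis; gain of signal vs DMSO.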

[19] = target: Steroid hormone receptor ERR1 (Homo sapiens) (UniProt P11474); experiment: ATG_ERRa_TRANS: Attagene TRANS-FACTORIAL HepG2 Assay for human Estrogen-Related Receptor alpha (ERRa) (AID 2282971; active = hit-call score of the fitted dose curve at least 0.9, where 1 is the maximum); details: HepG2 Attagene TRANS reporter, ERRa transactivation
Procedure, shortened: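 HepG2 cells transiently transfected with multiplexed GAL4-UAS reporter units reading chimeric ERRa-Gal4 activity; 24 h compound exposure. Reporter mRNA measured by RT-PCR, 6-FAM labelling, HpaI digest and capillary electrophoresis; gain of signal fitted versus DMSO baseline.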

[20] = ATG_M_19_TRANS: Attagene TRANS-FACTORIAL HepG2 Assay for M19 Transcription Factor (Internal Marker) (AID 2282974; active = hit-call score of the fitted dose curve at least 0.9, where 1 is the maximum); details: HepG2 Attagene TRANS-FACTORIAL M19 internal marker reporter
Procedure, shortened: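 Transfected HepG2 (GAL4-UAS MRTUs), 24 h compound, TriZol RNA, DNase-treated RT, reporter PCR, FAM label, HpaI digest, CE fluorescence; gain vs DMSO.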

Measured: AC50

Sequence of Signal transducer and activator of transcription 3 (Homo sapiens) (P40763 whole entry, looked up): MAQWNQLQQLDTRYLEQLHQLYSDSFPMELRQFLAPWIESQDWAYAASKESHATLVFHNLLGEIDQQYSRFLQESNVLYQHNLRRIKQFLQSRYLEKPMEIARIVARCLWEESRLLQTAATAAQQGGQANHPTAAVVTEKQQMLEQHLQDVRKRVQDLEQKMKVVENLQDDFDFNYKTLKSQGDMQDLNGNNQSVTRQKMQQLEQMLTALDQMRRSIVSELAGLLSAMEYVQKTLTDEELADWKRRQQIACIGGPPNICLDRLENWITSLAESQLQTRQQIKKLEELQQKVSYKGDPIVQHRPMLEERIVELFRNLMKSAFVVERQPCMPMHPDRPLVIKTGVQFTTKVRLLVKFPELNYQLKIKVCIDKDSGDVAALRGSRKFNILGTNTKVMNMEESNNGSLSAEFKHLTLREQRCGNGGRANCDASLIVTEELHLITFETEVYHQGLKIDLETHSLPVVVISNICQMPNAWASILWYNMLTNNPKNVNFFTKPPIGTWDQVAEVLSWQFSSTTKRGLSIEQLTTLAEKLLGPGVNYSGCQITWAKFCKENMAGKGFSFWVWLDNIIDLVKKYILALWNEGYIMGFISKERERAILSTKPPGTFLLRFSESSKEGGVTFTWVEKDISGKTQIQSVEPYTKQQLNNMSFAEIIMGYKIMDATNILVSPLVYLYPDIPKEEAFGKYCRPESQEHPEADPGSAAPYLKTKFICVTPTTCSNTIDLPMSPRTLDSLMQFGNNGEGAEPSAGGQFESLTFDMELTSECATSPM
Sequence of X-box-binding protein 1 (Homo sapiens) (P17861 whole entry, looked up, the tested form may be a part): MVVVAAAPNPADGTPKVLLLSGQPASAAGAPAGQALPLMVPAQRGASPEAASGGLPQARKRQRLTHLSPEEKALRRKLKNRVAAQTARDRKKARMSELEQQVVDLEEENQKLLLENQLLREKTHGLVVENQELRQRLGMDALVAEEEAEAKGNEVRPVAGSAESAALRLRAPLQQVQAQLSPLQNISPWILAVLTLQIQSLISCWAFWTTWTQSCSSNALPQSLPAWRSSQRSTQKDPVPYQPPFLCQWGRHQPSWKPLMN
Sequence of Transcription factor Sp1 (Homo sapiens) (P08047 whole entry, looked up, the tested form may be a part): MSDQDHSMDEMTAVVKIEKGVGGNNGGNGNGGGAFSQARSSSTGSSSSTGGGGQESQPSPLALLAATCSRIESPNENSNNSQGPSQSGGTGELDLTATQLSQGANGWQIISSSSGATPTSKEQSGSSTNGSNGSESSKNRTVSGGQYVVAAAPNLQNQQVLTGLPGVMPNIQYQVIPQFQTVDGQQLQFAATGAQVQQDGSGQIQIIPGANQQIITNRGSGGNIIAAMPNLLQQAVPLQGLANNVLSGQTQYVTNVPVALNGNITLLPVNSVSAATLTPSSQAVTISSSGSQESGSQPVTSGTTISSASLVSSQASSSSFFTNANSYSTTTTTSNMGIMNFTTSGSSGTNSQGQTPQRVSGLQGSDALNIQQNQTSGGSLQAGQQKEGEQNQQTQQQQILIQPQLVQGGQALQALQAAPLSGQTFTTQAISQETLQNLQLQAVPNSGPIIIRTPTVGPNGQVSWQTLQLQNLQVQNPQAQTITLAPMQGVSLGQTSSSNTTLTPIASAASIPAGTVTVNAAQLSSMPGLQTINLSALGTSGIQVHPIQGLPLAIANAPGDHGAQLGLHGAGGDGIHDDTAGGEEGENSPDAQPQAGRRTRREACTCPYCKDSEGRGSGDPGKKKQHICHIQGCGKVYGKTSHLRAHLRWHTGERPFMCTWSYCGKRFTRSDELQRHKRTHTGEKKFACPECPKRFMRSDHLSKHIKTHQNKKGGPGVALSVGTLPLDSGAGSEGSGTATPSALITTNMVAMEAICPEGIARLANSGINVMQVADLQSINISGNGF
Sequence of Paired box protein Pax-6 (Homo sapiens) (P26367 whole entry, looked up): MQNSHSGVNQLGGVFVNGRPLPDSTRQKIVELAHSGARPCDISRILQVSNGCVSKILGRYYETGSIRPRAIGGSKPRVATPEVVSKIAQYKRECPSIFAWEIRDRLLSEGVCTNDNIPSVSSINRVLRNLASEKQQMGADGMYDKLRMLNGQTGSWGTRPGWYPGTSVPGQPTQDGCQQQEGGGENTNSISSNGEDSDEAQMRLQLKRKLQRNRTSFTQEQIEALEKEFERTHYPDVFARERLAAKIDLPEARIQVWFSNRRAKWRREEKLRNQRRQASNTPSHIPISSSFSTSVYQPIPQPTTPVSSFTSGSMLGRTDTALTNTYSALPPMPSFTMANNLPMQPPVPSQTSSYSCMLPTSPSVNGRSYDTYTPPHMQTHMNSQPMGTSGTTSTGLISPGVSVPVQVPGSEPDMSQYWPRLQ
Sequence of Estrogen receptor (Homo sapiens) (P03372 whole entry, looked up, the tested form may be a part): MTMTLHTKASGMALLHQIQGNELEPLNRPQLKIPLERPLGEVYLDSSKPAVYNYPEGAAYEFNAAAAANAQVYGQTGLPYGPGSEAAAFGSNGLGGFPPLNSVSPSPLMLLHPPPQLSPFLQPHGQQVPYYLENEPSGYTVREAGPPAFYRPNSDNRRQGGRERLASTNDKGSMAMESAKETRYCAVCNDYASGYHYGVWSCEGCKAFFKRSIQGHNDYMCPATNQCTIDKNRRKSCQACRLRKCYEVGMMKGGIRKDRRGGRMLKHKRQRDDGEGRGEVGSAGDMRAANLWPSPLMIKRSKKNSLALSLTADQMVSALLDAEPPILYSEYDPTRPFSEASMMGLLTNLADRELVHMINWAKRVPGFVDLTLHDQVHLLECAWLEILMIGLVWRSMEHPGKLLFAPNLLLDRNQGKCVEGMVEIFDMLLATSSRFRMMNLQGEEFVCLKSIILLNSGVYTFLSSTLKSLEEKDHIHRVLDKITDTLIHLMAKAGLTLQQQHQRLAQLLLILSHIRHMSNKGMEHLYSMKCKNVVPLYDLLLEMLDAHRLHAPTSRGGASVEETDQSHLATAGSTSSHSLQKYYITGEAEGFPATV
Sequence of Nuclear receptor subfamily 1 group I member 3 (Homo sapiens) (Q14994 whole entry, looked up, the tested form may be a part): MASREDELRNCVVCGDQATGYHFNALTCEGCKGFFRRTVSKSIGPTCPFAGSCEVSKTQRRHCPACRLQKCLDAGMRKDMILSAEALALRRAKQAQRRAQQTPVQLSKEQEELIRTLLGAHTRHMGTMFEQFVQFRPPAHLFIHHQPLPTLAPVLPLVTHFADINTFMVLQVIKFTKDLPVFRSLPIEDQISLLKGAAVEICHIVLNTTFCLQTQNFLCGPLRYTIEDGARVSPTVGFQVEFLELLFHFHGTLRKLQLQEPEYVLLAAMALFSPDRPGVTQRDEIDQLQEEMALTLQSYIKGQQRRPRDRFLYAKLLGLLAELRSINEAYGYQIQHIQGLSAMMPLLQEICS
Sequence of Estrogen-related receptor gamma (Homo sapiens) (P62508 whole entry, looked up, the tested form may be a part): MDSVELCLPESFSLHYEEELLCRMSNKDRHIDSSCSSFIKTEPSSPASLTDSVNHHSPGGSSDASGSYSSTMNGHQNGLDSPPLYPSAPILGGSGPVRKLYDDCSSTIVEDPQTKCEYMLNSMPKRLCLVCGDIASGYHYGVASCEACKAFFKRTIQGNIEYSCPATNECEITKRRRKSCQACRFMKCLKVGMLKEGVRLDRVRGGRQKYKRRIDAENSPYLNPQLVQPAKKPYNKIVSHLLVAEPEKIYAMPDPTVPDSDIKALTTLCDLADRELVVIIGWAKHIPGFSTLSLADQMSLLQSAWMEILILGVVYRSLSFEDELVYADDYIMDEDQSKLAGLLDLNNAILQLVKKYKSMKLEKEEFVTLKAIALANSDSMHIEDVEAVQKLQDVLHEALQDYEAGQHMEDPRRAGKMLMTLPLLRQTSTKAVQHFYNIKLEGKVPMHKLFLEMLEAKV
Sequence of Steroid hormone receptor ERR1 (Homo sapiens) (P11474 whole entry, looked up, the tested form may be a part): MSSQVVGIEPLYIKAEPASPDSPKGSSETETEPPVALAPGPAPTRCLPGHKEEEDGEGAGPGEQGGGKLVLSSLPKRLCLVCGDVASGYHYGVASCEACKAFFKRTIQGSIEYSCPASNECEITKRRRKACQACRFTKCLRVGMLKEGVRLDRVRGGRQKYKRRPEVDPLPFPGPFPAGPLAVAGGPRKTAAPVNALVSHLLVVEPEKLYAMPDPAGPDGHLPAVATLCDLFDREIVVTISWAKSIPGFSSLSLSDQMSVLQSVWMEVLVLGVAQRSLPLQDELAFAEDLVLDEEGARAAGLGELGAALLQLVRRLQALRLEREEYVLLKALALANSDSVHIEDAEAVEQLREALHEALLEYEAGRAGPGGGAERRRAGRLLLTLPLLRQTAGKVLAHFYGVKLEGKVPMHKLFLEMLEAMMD

Cc1ccc(C(C)C)cc1
not listed: [15] | [16] | [17] | [18] | [19] | [20]
inactive: all other assays above

CN(C)c1ccc(C(=C2C=CC(=[N+](C)C)C=C2)c2ccc(N(C)C)cc2)cc1
active: [2] 2.19 µM | [6] 1690 nM | [9] 990 nM | [10] 2.96 µM | [14] 2280 nM
not listed: [15] | [16] | [17] | [18] | [19] | [20]
inactive: all other assays above

O=C(O)c1ccccc1C(=O)OCc1ccccc1
not listed: [13] | [18] | [19] | [20]
inactive: all other assays above

CCN(CC)C(=O)c1cc(S(=O)(=O)Cc2ccccc2)c(N2CCC(c3ccccc3)CC2)cc1N(CC)CCN(C)C
active: [2] 0.126 µM | [7] 926 nM
not listed: [17] | [19] | [20]
inactive: all other assays above

Cc1cn([C@H]2C[C@H](N=[N+]=[N-])[C@@H](CO)O2)c(=O)[nH]c1=O
not listed: [15] | [16] | [17] | [20]
inactive: all other assays above

O=C1O[C@H]([C@@H](O)CO)C(O)=C1O
active: [2] 184 µM and 54.4 µM
not listed: [13] | [15] | [16] | [18] | [19] | [20]
inactive: all other assays above

CCCCCCCC[Si](OCC)(OCC)OCC
active: [2] 8.67 µM [middle of 4 runs] | [3] 62.9 µM and 70.5 µM | [5] 147000 nM | [6] 159000 nM | [7] 100000 nM | [10] 68.9 µM and 100 µM | [11] 148000 nM | [13] 169000 nM
inactive: [1] | [3] | [4] | [5] | [6] | [7] | [8] | [9] | [10] | [11] | [12] | [13] | [14] | [20]
